# Rows were chosen to be rich in hits. Some 6.1% of all compounds tested hit in one or more screens of this group.
# D1 PAM: human D1 dopamine receptor positive modulation; potentiation, % at 10 µM; HEK293 TREx D1 cells, calcium flux, dopamine EC20 potentiation; 360,000 compounds, 0.036% hits; AID 504651; in the data active = potentiation above about 30%; note: 0% is about no effect
# ERG Ets-DNA blk: ERG Ets/DNA interaction inhibition. Potency, µM (series often up to 76.9 µM), inactives show top-dose FP activity, negative = inhibition, most hits filed as inhibitors. fluorescence polarization, His-ERG Ets domain / labelled DNA. 370,000 compounds, 0.028% hits; active = well fitted inhibition curve with a large enough effect in the polarisation, with a control signal flat; inconclusive = small, poorly fitted or top-dose-only effect, or effect the other way, or a change in a side signal; inactive = no such curve, though single readings can be large or run the other way; the % refers to the polarisation;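 note: polarization taken with two DNA probes labelled with fluorescein and Texas red; potency is the fitted concentration of half-maximal effect; % of control where 0% means no effect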
# Target sequence (P11308 whole entry, looked up, the tested form may be a part): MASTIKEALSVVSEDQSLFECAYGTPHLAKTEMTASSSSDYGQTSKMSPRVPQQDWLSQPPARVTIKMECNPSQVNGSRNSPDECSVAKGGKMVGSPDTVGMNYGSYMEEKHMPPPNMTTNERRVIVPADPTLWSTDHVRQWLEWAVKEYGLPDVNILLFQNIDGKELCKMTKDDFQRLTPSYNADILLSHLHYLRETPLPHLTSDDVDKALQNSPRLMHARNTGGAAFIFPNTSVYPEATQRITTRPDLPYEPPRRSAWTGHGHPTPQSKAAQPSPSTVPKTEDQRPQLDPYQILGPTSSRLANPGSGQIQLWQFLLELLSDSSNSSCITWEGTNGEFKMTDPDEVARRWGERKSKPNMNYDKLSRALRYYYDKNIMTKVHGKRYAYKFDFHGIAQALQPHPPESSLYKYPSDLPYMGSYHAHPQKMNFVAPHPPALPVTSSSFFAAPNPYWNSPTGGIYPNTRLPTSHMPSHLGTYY
#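 His-tagged ERG Ets domain (1 uM in the protein solution; 300mM KCl, 50mM Tris-HCl, 1mM EDTA, 1mM DTT, pH 7.5) received compound, then a probe mix of 5 nM fluorescein-DNA and 100nM Texas-615-DNA. Fluorescence polarization was read for both dyes.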
# DRD3 antagonist: antagonists of human D3 dopamine receptor | 360,000 compounds, 2.5% hits | max response, negative = inhibition, % | D3R cells, DiscoveRx beta-arrestin luminescence, antagonist mode; stronger effect = lower value | AID 652054 | P35462; in the data active = max response below about -50%; inconclusive = no clear call, values can overlap the other calls; note: % is set by controls: 0 for no effect and ±100 for the full control effect
#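 Cells expressing the human receptor were seeded at 1500 cells/well, incubated overnight at 37 degrees C in 5% CO2, then exposed to library compounds with dopamine controls for 90 minutes at 37 degrees C before luminescent detection.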
# DRD3 agonist: agonists of human D3 dopamine receptor; P35462; max activation, %; 410,000 compounds, 0.58% hits; D3R DiscoveRx beta-arrestin cells, luminescence, 90 min; in the data active = max activation above about 30%; note: 0% is about no effect
#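 Agonist-mode cell screen: cells plated at 1500/well and incubated overnight at 37 °C, then exposed to library compounds for 90 min at 37 °C. Detection reagent was added for 30–60 min at room temperature, and luminescence was read.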
# D1 antagonist: blocks dopamine activation of the human D1 receptor; P21728; 360,000 compounds, 3.2% hits; HEK293 TREx D1 cells, calcium flux, dopamine EC80; stronger effect = lower value; activity change, negative = inhibition, % at 10 µM; in the data active = activity change below about -30%; note: % is set by controls: 0 for no effect and ±100 for the full control effect
#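 Cells carrying a force-coupled, tetracycline-inducible human D1 receptor report calcium flux. Each well gets a 10 s baseline, compound with 180 s monitoring, then an EC80 dopamine stimulus with a second 180 s kinetic read.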
# D1 agonist: activates the human D1 dopamine receptor; activation, % at 2 µM; AID 504660; HEK293 T-REx D1 cells, calcium flux, agonist mode; P21728; 360,000 compounds, 1% hits; in the data active = activation above about 30%; note: 0% is about no effect
#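 Inducible HEK293 T-REx D1 cells, force-coupled to calcium signalling, were plated at 4000 cells/well with tetracycline and held overnight at 30 C. After no-wash calcium dye loading, compound-evoked calcium rise over 180 s flagged agonists.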
# Starred values were filed as active, the others as inactive; ? = inconclusive; nt = not tested or not shown.
SMILES,D1 PAM,ERG Ets-DNA blk,DRD3 antagonist,DRD3 agonist,D1 antagonist,D1 agonist
O=S(=O)(Nc1ccc(Cl)cc1)c1ccc(NS(=O)(=O)c2ccc3c(c2)OCCO3)cc1,-2.3,-17.4%,nt,-20.4,-10.6,61.2*
CCCCCc1cc(=O)oc2c(C(CCN3CCCC3)c3cc(OC)c(OC)c(OC)c3)c(OC)cc(OC)c12 (stereo unspecified),-12.7,12.2%,-50.8*,-44.1,-33.6*,37.1*
COCC(C)n1c(SCC(=O)NC(=O)Cc2ccccc2)nc2ccccc2c1=O (stereo unspecified),nt,-4.2%,-0.7,-7.7,37.4,11.9
O=c1[nH]ncc(N/N=C\c2cccnc2)c1Cl,-23.2,17.2%,9.3,-7.0,-0.5,1.9
CCn1ccnc1CNC(=O)c1ccc2oc(CCCc3ccccc3)nc2c1,-9.9,2.2%,-51.4*,-15.3,3.9,13.1
Cc1cc(OC(C)C(=O)N(Cc2cccs2)C2CCS(=O)(=O)C2)ccc1Cl (stereo unspecified),-10.8,3.8%,19.2,0.0,-7.7,2.4
COc1cccc(C(=O)NC2CCN(CC(=O)Nc3nccs3)CC2)c1,-1.9,2.1%,-24.5,-5.3,-32.9*,1.7
CC1CC(C)CN(C(=O)Cn2c(=O)c3cccn3c3cccnc32)C1 (stereo unspecified),1.8,2.4%,-13.0,1.9,-7.9,5.0
N#Cc1ccc(C(=O)NN2C(=O)NC3(CCCCC3)C2=O)cc1,3.1,5.7%,-7.9,-8.5,-1.7,4.0
c1ccc(CNc2nc(N3CCN(Cc4ccccc4)CC3)nc3ccccc23)cc1,-14.1,5.1%,-93.0*,-29.7,-34.8*,7.6
CCc1ccc(-c2nc(CS(=O)CC(=O)NCc3ccc(F)cc3)c(C)o2)cc1 (stereo unspecified),1.2,1.0%,nt,5.3,15.4,0.3
Cc1nc(Cc2ccc(OC(C)C)cc2)[nH]c(=O)c1CC(=O)O,-2.4,14.0%,10.9,5.1,4.2,5.3
CC(NCC(c1ccco1)N1CCCCC1)C(=O)NC1CCCC1 (stereo unspecified),-3.0,9.7%,-7.8,-12.0,-27.7,2.7
O=C(NN1C(=O)/C(=C/c2ccc(O)c([N+](=O)[O-])c2)SC1=S)c1ccccc1Cl,-6.2,?,-74.3*,-30.8,14.5,1.6
COc1ccc(Cn2c(=O)[nH]c3cc(C(=O)Nc4ccc(N5CCN(C)CC5)cc4)ccc32)cc1,3.4,nt,12.5,1.7,1.2,1.7
CCC(=O)N1CCN(c2nnc(-c3ccccc3)c3ccccc23)CC1,-0.5,2.3%,9.5,4.3,-1.3,1.0
CC(NC(=O)c1ccccc1Cl)C(=O)Nc1ccc2c(c1)OCO2 (stereo unspecified),2.0,-1.9%,0.3,5.0,-83.1*,0.6
Cc1ccc(C)c(N2CCN(C(=O)CCc3nc(-c4cccc(Br)c4)no3)CC2)c1,nt,2.0%,25.9,20.2,nt,nt
CC(=O)Nc1ccc(NC(=O)C2CCN(C(=O)c3ccc([N+](=O)[O-])cc3)CC2)cc1,-3.4,-1.2%,6.1,-6.2,-17.5,0.7
CC1(C)SC(=S)N(c2ccccc2)C1/[N+]([O-])=C/c1cccc([N+](=O)[O-])c1 (stereo unspecified),-0.3,2.9%,-19.6,-10.5,6.8,-1.1
O=C(/C=C/c1cccc(Cl)c1)c1nc2ccccc2[nH]1,-8.5,1.8%,-56.5*,-5.8,-14.0,1.0
O=C(NCCc1ccccc1)C1=CCN(S(=O)(=O)c2ccccc2)CC1,-2.4,9.5%,-6.2,3.1,-10.3,0.1
O=C(C1CCN(Cc2ccc(F)cc2)CC1)N1CCN(C/C=C/c2ccccc2)CC1,-4.2,?,-77.2*,-15.1,-18.1,4.1
O=C(CO/N=C/c1cccc([N+](=O)[O-])c1)NC1CCCCCC1,-8.3,-2.3%,1.2,1.9,4.2,0.1
O=[N+]([O-])c1ccc(NC(=S)N2CCc3ccccc3C2)cc1,-10.3,-5.5%,2.8,-2.5,-33.2*,13.4
O=C(Cn1c(=O)nc(-c2ccccc2)c2cc(Cl)ccc21)NCc1ccccc1,0.1,3.2%,nt,32.4*,6.9,-1.2
O=C(c1ccc(S(=O)(=O)NCC2CCCO2)cc1)N1CCc2ccccc21 (stereo unspecified),-5.6,0.1%,11.4,7.1,-51.1*,12.8
Cc1ccc(C(CC(=O)NCC2(c3ccccc3)CCCC2)c2ccccc2)c(O)c1 (stereo unspecified),-6.0,?,nt,3.9,3.6,2.4

# Assay outcomes deposited in PubChem BioAssay by National Center for Advancing Translational Sciences (NCATS).
